This note sets out measurements from PubChem BioAssay AID1851 (National Center for Advancing Translational Sciences (NCATS), 2009).

Each structure is given as a SMILES string. Hit rate of the full screen: of about 16,000 compounds, about 5,100 (32%) were called active. Not shown: some 25% with an inconclusive outcome. The list shows a part of the results. Unmarked numbers belong to inactive results. Calls come from the whole dose curve; as a rule, active = well fitted curve in the direction sought with a large enough effect; inconclusive = small, poorly fitted or top-dose-only effect, or effect the other way; inactive = no such curve, though single readings can be large or run the other way.
% is set by controls: 0 for no effect and ±100 for the full control effect.

Chain of Cytochrome P450 3A4 (Homo sapiens) (P08684 whole entry, looked up): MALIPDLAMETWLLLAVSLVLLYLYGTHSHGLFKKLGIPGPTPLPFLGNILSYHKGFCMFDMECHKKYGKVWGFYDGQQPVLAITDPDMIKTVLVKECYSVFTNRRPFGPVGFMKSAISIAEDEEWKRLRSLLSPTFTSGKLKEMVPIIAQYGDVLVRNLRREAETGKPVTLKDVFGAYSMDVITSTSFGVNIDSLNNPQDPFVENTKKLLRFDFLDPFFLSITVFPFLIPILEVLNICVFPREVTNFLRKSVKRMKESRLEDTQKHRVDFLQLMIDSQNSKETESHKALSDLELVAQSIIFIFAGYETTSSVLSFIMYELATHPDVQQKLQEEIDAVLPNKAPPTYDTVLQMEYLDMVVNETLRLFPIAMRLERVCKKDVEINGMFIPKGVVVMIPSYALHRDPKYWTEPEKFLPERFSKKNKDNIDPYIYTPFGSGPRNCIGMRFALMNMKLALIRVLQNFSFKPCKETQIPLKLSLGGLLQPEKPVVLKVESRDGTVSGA

This test addresses Cytochrome P450 3A4 (Homo sapiens) (UniProt P08684). The test is described as follows: Cytochrome panel assay with activity outcomes. Conditions: recombinant CYP, pro-luciferin dealkylation, luminescence, p450-cyp3a4; series mostly up to 57.1 µM; activity, negative = inhibition: at the top concentration.
On to `CCOc1cc(C#N)c(NC(=O)c2cccnc2)cc1OCC`, for which the half-maximal activity concentration (AC50) was 12600 nM (active).

On to `Cc1ccc(-c2c(C#N)c(N)n(-c3ccccc3)c(=O)c2C#N)cc1`, for which the activity, negative = inhibition is -3.64% [at 2.29 µM].

As for `Cc1ccn2c(NC(=O)c3ccccc3)c(-c3cccs3)nc2c1`, the AC50 was 7940 nM (active).

On to `COc1ccc2[nH]cc(CCNc3ccnc(-c4ccccc4C)n3)c2c1`, for which the AC50 is 3160 nM (active).

For the molecule `O=C(O)c1c2ccccc2cc2ccccc12`, the “activity, negative = inhibition” value was 0.0487%.

With `FC(F)(F)c1ccccc1-c1cncnc1NCc1cccnc1`, the AC50 was 631 nM (active).

Take `Cc1cccc2c1Oc1ccccc1[C@@H]2NC(=O)c1ccc([N+](=O)[O-])cc1`: the activity, negative = inhibition was -14% [at 11.4 µM].

Regarding `CC(=O)N1CCN(C)CC1`, the “activity, negative = inhibition” value was -10.7%.

In the case of `COc1ccc(CNc2ncncc2-c2ccccc2C(F)(F)F)c(OC)c1`, the half-maximal activity concentration (AC50) was 316 nM (active).

Turning to `Cc1ccccc1-c1cncnc1NCc1cccnc1`, the AC50 was 631 nM (active).

Consider `COCCn1c(=O)c(C)nc2cnc(N3CCNCC3)nc21`, for which the “activity, negative = inhibition” value was -23.2%.

`O=C(O)CSCCc1ccccc1`: the activity, negative = inhibition was 0.346% [at 11.4 µM].

On to `Nc1ccc(N2C(=O)c3ccccc3C2=O)c(Cl)c1`, for which the AC50 is 15800 nM (active).

Take `COc1ccc2cc(C)c3nnc(SCC(=O)Nc4nc(-c5ccccc5)cs4)n3c2c1`: the half-maximal activity concentration (AC50) was 2240 nM (active).

Turning to `CCOC(=O)N/N=C1/C[C@@H](O)[C@@H](O)[C@@H]2[C@@H]3C(=O)N(C4CCCCC4)C(=O)[C@H]3CC[C@H]12`, the activity, negative = inhibition was -24.5% [at 11.4 µM].

On to `CCN(CC)C(=O)C1=C(C)NC(=S)NC1c1cn(-c2ccccc2)nc1-c1ccc(Cl)cc1` (centres undefined), for which the AC50 is 7080 nM (active).

Take `CSc1ccc(CNc2ccc(C)c(C)c2)cc1`: the concentration at half-maximal activity (AC50) was 12600 nM (active).

Turning to `COc1c(O[C@H]2O[C@@H](CO)[C@@H](O)[C@@H](O)[C@@H]2O)cc2c(c1OC)-c1ccc(SC)c(=O)cc1[C@H](NC(C)=O)CC2`, the activity, negative = inhibition is -4.87% [at 25.6 µM].

As to `CCOC(=O)C1(C(=O)O)NC(=O)CC1c1ccccc1` (centres undefined), the “activity, negative = inhibition” value is 0.919%.

Consider `Nc1nc(Sc2ccc([N+](=O)[O-])c3nonc23)c2[nH]cnc2n1`, for which the activity, negative = inhibition is -24.7% [at 11.4 µM].

As to `COc1ccccc1CNc1ncncc1-c1ccccc1C(F)(F)F`, the half-maximal activity concentration (AC50) was 79.4 nM (active).

Turning to `COc1ccc2[nH]cc(CCNc3ccnc(-c4ccccc4Cl)n3)c2c1`, the AC50 was 2000 nM (active).

Consider `Cc1ccc(C(=O)N/N=C/c2ccc([N+](=O)[O-])s2)cc1`, for which the “activity, negative = inhibition” value is -26.6%.

Take `COc1ccc(-n2c(CNc3ccc(C)cc3)nnc2SCC(=O)Nc2nc(-c3ccccc3)cs2)cc1`: the AC50 is 3160 nM (active).

Take `CN(C)Cc1ccccc1-c1cncnc1NCc1cccnc1`: the AC50 is 1580 nM (active).

In the case of `COc1ccc2[nH]cc(CCNc3ccnc(-c4ccccc4C(F)(F)F)n3)c2c1`, the AC50 was 2000 nM (active).

`N=C1[C@@H](O)[C@]2(I)c3ccccc3N3C(=N)[C@H](O)[C@@H]4c5ccccc5N1[C@@H]4[C@@H]32`: the “activity, negative = inhibition” value is -8.09% [at 11.4 µM].

`CSC1=N/C(=C\c2ccc(Br)o2)C(=O)S1`: the activity, negative = inhibition was -3.65% [at 11.4 µM].

On to `Cc1ccccc1-c1cncnc1NCc1ccccc1`, for which the AC50 is 316 nM (active).
